Only some compounds are listed: those with a hit (about 12% of all), similar ones and a draw of the others.
TDP1 block: inhibitors of human tyrosyl-DNA phosphodiesterase TDP1 | Q9NUW8 | recombinant TDP1, AlphaScreen DNA substrate cleavage | Potency, µM (doses to about 130 µM), for inactives: at the highest dose activity change, negative = inhibition, usual class: inhibitors | hit rate 0.28% among 350,000; further: on the % scale 0 is the no-effect control and ±100 the full control effect; nearly all actives have a fitted effect of over 40% in size
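Recombinant human Tdp1 (E. coli-expressed, 1 nM final) preincubated with compounds 15 min at room temperature, then 5'-biotin/3'-phosphotyrosine-FITC DNA substrate (15 nM final) added for 5 min. AlphaScreen beads (10 ug/ml final) added 10 min; cleavage lowers signal.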
G9a block: blocks human histone lysine methyltransferase G9a; AID 504332; hit rate 8.8% among 350,000; Potency, µM (top dose mostly 102 µM), without a hit: top-dose activity, negative = inhibition, actives largely listed as inhibitors; G9a H3K9 monomethylation, AlphaScreen, 2 h; further: on the % scale 0 is the no-effect control and ±100 the full control effect; nearly all actives have a fitted effect of over 75% in size
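Quantitative HTS format: methyltransferase activity on a biotin-tagged H3K9 peptide is measured by AlphaScreen, using a rabbit anti-monomethyl-H3K9 antibody with streptavidin donor and anti-IgG acceptor beads. Final levels are 20 nM enzyme, 500 nM peptide, 20 uM SAM; 2 h RT.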
HP1b chromo inh: inhibitors of HP1-beta chromodomain binding to methylated histone tails | P83916 | AlphaScreen HP1-beta / biotin-H3K9me3 peptide binding | Potency, µM (highest dose often 114 µM), for the others: top-dose activity change, negative = inhibition, hits mostly inhibitors | hit rate 0.56% among 390,000 | AID 540317; further: nearly all actives have a fitted effect of over 70% in size
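AlphaScreen: HP1-beta (50 nM) preformed 30 min with biotin-H3(1-18)K9me3 peptide (50 nM) in PBS pH 7.4, 0.01% Tween-20. Compound added for 30 min at RT, then streptavidin donor/nickel chelate acceptor beads (10 ug/mL) for 30 min.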
Sfp inh: inhibitors of Bacillus subtilis Sfp phosphopantetheinyl transferase; hit rate 3.5% among 310,000; Biochemical Sfp PPTase activity, qHTS; AID 1490; Potency, µM, without a hit: largest response in the series, negative = inhibition, usual class: inhibitors; Q9F4F7;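 further: the enzyme is Sfp with the accession as filed and its product quenches rhodamine fluorescence; 0% = enzyme reaction without inhibitor and -100% = no enzyme wells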
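Compounds were incubated with enzyme (final 15 nM) for 15 min at room temperature before substrate addition started the reaction. Fluorescence at 525 nm excitation, 598 nm emission was recorded immediately and after 30 minutes.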
JMJD2A Tudor: JMJD2A Tudor domain (human) inhibition; O75164; AlphaScreen JMJD2A-Tudor / H3K4me3 peptide binding; Potency, µM (series often up to 114 µM), without a hit: top-dose activity change, negative = inhibition, most hits filed as inhibitors; hit rate 4.4% among 390,000; AID 504339; further: on the % scale 0 is the no-effect control and ±100 the full control effect; nearly all actives have a fitted effect of over 50% in size
BAZ2B inh: BAZ2B (human) inhibition | Q9UIF8 | AID 504333 | Potency, µM (series often up to 114 µM), for the others: at the top dose activity change, negative = inhibition, most hits filed as inhibitors | AlphaScreen BAZ2B-H3K14Ac peptide displacement | hit rate 4.4% among 360,000; further: on the % scale 0 is the no-effect control and ±100 the full control effect; nearly all actives have a fitted effect of over 60% in size
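Inhibition is scored as reduced AlphaScreen emission. The BAZ2B/b-H3(5-23)K14Ac complex (50 nM each) in PBS pH 7.4, 0.01% Tween-20 meets compound (up to 110 uM) for 30 min at RT before bead addition.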
Active calls of the source: *; ? = inconclusive; / = no result shown; [ ] = another dose, or the depositor's remark. The call rests on the fitted dose curve; in most records, active means well fitted curve in the direction sought with a large enough effect; inconclusive means small, poorly fitted or top-dose-only effect, or another doubt; inactive means no such curve, though single readings can be large; an effect the other way counts as inactive or inconclusive. Potency means the concentration at half of the fitted maximal effect.

SMILES	TDP1 block	G9a block	HP1b chromo inh	Sfp inh	JMJD2A Tudor	BAZ2B inh
CCOc1ccc(NC(=O)CCN2C(=O)C3CCCCC3C2=O)cc1OCC (stereo not given)	/	2.8%[0.501 µM]	11.0%	/	-20.9%	-15.5%
NC(=S)NNC(=O)Nc1cccc(Cl)c1	-2.7%	8.91µM*	25.8%	14.2%	?	3.9%
Cc1cc(-c2n[nH]c(=S)n2/N=C/c2c[nH]c3ccccc23)n[nH]1	5.9%	0.794µM*	10.9%	-28.7%	10µM*	-22.3%
O=C(CSc1nnc(-c2cccc(S(=O)(=O)N3CCCC3)c2)n1-c1ccccc1)Nc1cccc(C(=O)O)c1	/	43.2%[12.7 µM]	10.8%	4.0%	-24.7%	-26.3%
CCOc1cccc(NC(=O)C(Cc2cccs2)c2nn[nH]n2)c1 (stereo not given)	3.9%	56.2µM*	11.6%	?	-1.1%	?
Cc1ccc2c(c1)c1c(n2CC(O)CNC(C)(C)C)CCCC1 (stereo not given)	3.7%	50.1µM*	-12.4%	11.7%	44.7µM*	44.7µM*
COc1cccc(C(=O)Oc2ccccc2/C=C\C(=O)c2cc3ccccc3o2)c1	-7.9%	11.2µM*	5.7%	?	-30.8%	?
CCOC(=O)C(=O)NNc1ccccc1C	0.0%	-2.8%	30.1%	-0.1%	-8.0%	-2.1%
CCOc1ccc(NC(=O)c2cn(C)c(=O)c3cc(OC)c(OC)cc23)cc1	2.9%	-0.3%[59 µM]	37.2%	/	3.4%	6.2%
COc1ccccc1-c1cncnc1Nc1ccccc1	/	2.4%[0.501 µM]	/	-1.4%	/	/
CCOC(=O)c1[nH]c(C)c(C(=O)N2CCN(c3ccc(OC)cc3)CC2)c1C	1.2%	?	26.8%	0.0%	-32.6%	/
CCOC(=O)c1c(NC(=O)CSc2nnc(-c3ccncc3)n2Cc2ccco2)sc(C)c1C	9.3%	50.1µM*	-4.4%	1.4%	?	?
COc1ccc(NC(=O)COC(=O)CCNS(=O)(=O)c2ccc(Cl)cc2)cc1	3.1%	-35.2%	41.1%	18.9%	-25.6%	-35.6%
CCOC(=O)N1CCN(S(=O)(=O)c2cc([N+](=O)[O-])ccc2C)CC1	2.4%	?	56.4%	3.7%	7.5%	-25.5%
Clc1ccc(-c2csc(Nc3ccccc3)[n+]2Cc2ccco2)c(Cl)c1	5.1%	31.6µM*	?	?	-36.0%	25.1µM*
CCc1cccc2c(C(=O)CCl)c[nH]c12	5.5%	?	31.8%	9.6%	-9.7%	0.2%
O=[N+]([O-])c1cccc(-c2ccc(SCc3cccnc3)nn2)c1	6.0%	-4.9%	7.1%	6.3%	-20.4%	?
COc1ccc(-n2c(C)cc(-c3cn4cccc(C)c4n3)c2C)cc1	6.5%	?	-11.2%	6.9%	?	39.8µM*
CCOC(=O)C1=C(CN2CCN(c3ccc(OC)cc3)CC2)NC(=O)NC1c1ccc(Cl)cc1 (stereo not given)	11.6%	7.94µM*	?	/	12.6µM*	/
O=C(CSc1ccc2nnc(-c3cccnc3)n2n1)NCc1ccc2c(c1)OCO2	6.5%	?	33.3%	?	56.2µM*	-5.6%
CCN(CC)c1ccc(/C=N/Nc2cccc(C)c2)c(O)c1	8.2%	1.41µM*	17.8µM*	?	39.8µM*	50.1µM*
COc1cccc(C2CC(=O)N(c3ccc(F)cc3)C3=C2C(=O)OC3)c1OC (stereo not given)	1.9%	-26.4%[59 µM]	6.9%	/	-4.5%	-7.4%
COc1cccc(C(=O)Nc2ccc(-c3nnc(-c4ccco4)o3)cc2)c1	0.0%	18.2%	19.3%	-21.3%	-0.8%	-3.2%
NC(=NCCc1c[nH]c2ccccc12)NC(=O)c1ccc(Cl)cc1	-2.6%	?	-11.0%	-28.2%	?	79.4µM*
COC(=O)CC1C(=O)NC2CCCCC2N1C(=O)CCl (stereo not given)	4.8%	/	47.7%	-21.4%	-2.8%	-15.2%
SMILES	TDP1 block	G9a block	HP1b chromo inh	Sfp inh	JMJD2A Tudor	BAZ2B inh
O=c1oc2ccccc2c2c1C1O[C@](c3ccsc3)(Cc3ccccc31)O2	/	/	/	-11.9%	/	8.91µM*
COc1c2ccoc2nc2c(OC)c(O[C@@H]3O[C@H](C)[C@@H](O)[C@@H](O)[C@H]3O)ccc12	5.6%	/	/	6.1%	/	/
O=C(CSc1nnc(-c2cccnc2)n1-c1ccccc1)N1CCN(c2ccc(F)cc2)CC1	5.7%	?	27.8%	-6.7%	-12.8%	-9.3%
O=C(CSc1nnnn1-c1ccc(O)cc1)c1cc2ccccc2o1	5.2%	/	41.9%	-17.7%	-33.9%	-33.6%
CCc1cccc2c(-c3csc(=NC)n3C)c[nH]c12	5.8%	50.1µM*	1.5%	-15.8%	-31.3%	-31.2%
O=C(CNC(=O)c1ccccc1)OCc1cc(=O)n2nc(C3CC3)sc2n1	8.4%	11.6%[59 µM]	-14.8%	/	-24.3%	-4.7%
COc1ccc(-c2noc(-c3ccc4c(c3)OCO4)n2)cc1	3.1%	22.8%[59 µM]	22.6%	15.4%	-13.6%	6.3%
CCC(Sc1nc(N)c(NC(=O)c2ccc(OC)cc2)c(=O)[nH]1)C(=O)O (stereo not given)	0.0%	9.7%	30.7%	6.5%	-6.0%	-5.4%
Oc1ccc(C2C(c3ccccc3)=NN=C(c3ccc(Cl)cc3)N2O)c(O)c1 (stereo not given)	5.3%	11.2µM*	1.0%	-21.9%	-30.3%	-31.8%
COc1cc(-c2ccc3ncnc(NCc4nc(C)cs4)c3c2)cc(OC)c1OC	/	/	/	/	-32.6%	/
O=C(Nc1ccc(N2CCOCC2)cc1)Nc1cnsn1	5.3%	?	21.6%	28.2µM*	-17.1%	-10.6%
CC(C)n1ncc(N2CCOCC2)c(Cl)c1=O	/	-5.5%	-0.3%	8.7%	-7.0%	-0.5%
Cc1ccc(NC(=O)CSc2nnc3ccccn23)cc1	-1.8%	-5.0%	35.7%	14.7%	-16.0%	-24.7%
O=C(O)c1cc(N/N=C/c2ccc3c(c2)OCCO3)ccc1Cl	0.0%	?	18.8%	8.7%	-12.3%	-35.8%
CCn1cc(C(=O)OCC(=O)Nc2ccc(F)cc2F)c(=O)c2ccc(C)nc21	-0.9%	?	45.5%	/	-16.0%	-6.1%
C=CCN=C1CC(C)(C)C(C(=O)OC)C(O)=C1C(=O)CCC (stereo not given)	0.0%	4.4%	5.2%	13.7%	0.0%	-11.0%
C/C(=N/NS(=O)(=O)c1ccccc1)c1c[nH]c2ccccc12	5.0%[56.1 µM]	22.4µM*	43.1%	-9.3%	-17.2%	-25.9%
CN(C1CCCCC1)S(=O)(=O)Cc1ccccc1	0.0%	31.6µM*	-0.7%	?	-9.7%	1.6%
